Test results: PubChem BioAssay (EPA / NIEHS)
Active and inactive are the calls of the source. Rule for the calls: active = hit-call score of the fitted dose curve at least 0.9, where 1 is the maximum; inactive = score below 0.9.

Legend:
Settings in all cases: mRNA level, 48 h; actives raise or lower the signal
[1] = read-out: Nuclear factor NF-kappa-B p105 subunit (Homo sapiens) (UniProt P19838); experiment: LTEA_HepaRG_NFKB1: Life Technologies and Expression Analysis (LTEA) Assay for Nuclear Factor Kappa B Subunit 1 (NFKB1) using HepaRG (AID 2283521)
Method in brief: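 Differentiated human HepaRG cells in serum-free induction medium with 0.5% DMSO were exposed for 48 h to eight half-log concentrations, top 100 uM, in duplicate. NFKB1 mRNA measured by Fluidigm TaqMan qRT-PCR, normalised to ACTB, GAPDH and POLR2A; bidirectional fit versus DMSO.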

[2] = read-out: Protein phosphatase 2A (PPP2R4), PTPA (gene 5524); experiment: LTEA_HepaRG_PPP2R4: Life Technologies and Expression Analysis (LTEA) Assay for Protein phosphatase 2A (PPP2R4) using HepaRG (AID 2283522)
Method in brief: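 Using HepaRG cultures maintained in 0.5% DMSO, chemicals are tested 48 h at up to 100 uM in duplicate. Induction or suppression of PPP2R4 mRNA, measured by qRT-PCR, is fitted bidirectionally against the vehicle baseline.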

[3] = read-out: Phosphatase and tensin (PTEN), PTEN (gene 5728); experiment: LTEA_HepaRG_PTEN: Life Technologies and Expression Analysis (LTEA) Assay for Phosphatase and tensin (PTEN) using HepaRG (AID 2283523)
Method in brief: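 Expression of PTEN is quantified in the human liver line HepaRG following two days of dosing (top concentration 100 uM, half-log dilutions, 0.5% DMSO). Values derive from bidirectional curve fitting relative to DMSO controls.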

[4] = read-out: solute carrier (SLC22A1), SLC22A1 (gene 6580); experiment: LTEA_HepaRG_SLC22A1: Life Technologies and Expression Analysis (LTEA) Assay for solute carrier (SLC22A1) using HepaRG (AID 2283524)
Method in brief: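 Transcript induction or suppression of SLC22A1 in human HepaRG cultures is scored after 48 h chemical treatment, with DMSO (0.5%) as baseline for bidirectional fitting. Concentrations span eight half-log points topping at 100 uM.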

[5] = read-out: Pyruvate Dehydrogenase Kinase 4 (PDK4), PDK4 (gene 5166); experiment: LTEA_HepaRG_PDK4: Life Technologies and Expression Analysis (LTEA) Assay for Pyruvate Dehydrogenase Kinase 4 (PDK4) using HepaRG (AID 2283525)
Method in brief: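 Eight-point, half-log concentration series (max 100 uM, 0.5% DMSO) applied to differentiated HepaRG cells for 48 h in duplicate. Endpoint: PDK4 mRNA induction or repression by qRT-PCR against DMSO baseline.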

[6] = read-out: NAD(P)H dehydrogenase [quinone] 1 (NQO1), NQO1 (gene 1728); experiment: LTEA_HepaRG_NQO1: Life Technologies and Expression Analysis (LTEA) Assay for NAD(P)H dehydrogenase [quinone] 1 (NQO1) using HepaRG (AID 2283526)
Method in brief: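 In this assay, gene expression is read by qRT-PCR after 48 h exposure of HepaRG cells to eight concentrations (max 100 uM, half-log) in 0.5% DMSO. Each chemical runs in duplicate, and activity is scored relative to vehicle.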

[7] = read-out: Nuclear factor erythroid 2-related factor 2 (Homo sapiens) (UniProt Q16236); experiment: LTEA_HepaRG_NFE2L2: Life Technologies and Expression Analysis (LTEA) Assay for Nuclear factor erythroid 2-related factor 2 (NFE2L2) Transcription Factor using HepaRG (AID 2283527)
Method in brief: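 Human liver HepaRG line treated in duplicate for 48 h with an eight-point series topping at 100 uM. Gene expression of NFE2L2 by qRT-PCR, bidirectionally fitted against the vehicle control.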

[8] = read-out: Signal transducer and activator of transcription 3 (Homo sapiens) (UniProt P40763); experiment: LTEA_HepaRG_STAT3: Life Technologies and Expression Analysis (LTEA) Assay for Signal transducer and activator of transcription (STAT3) using HepaRG (AID 2283529)
Method in brief: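 In this transcriptional endpoint, HepaRG cultures receive test chemicals at up to 100 uM for 48 h, tested in duplicate. STAT3 mRNA is normalized to ACTB, GAPDH and POLR2A.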

[9] = read-out: solute carrier (SLCO1B1), SLCO1B1 (gene 10599); experiment: LTEA_HepaRG_SLCO1B1: Life Technologies and Expression Analysis (LTEA) Assay for solute carrier (SLCO1B1) using HepaRG (AID 2283530)
Method in brief: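 Differentiated human HepaRG cells, plated 48 h, switched to serum-free induction medium and exposed in duplicate for 48 h to 8 half-log concentrations (top 100 uM) in 0.5% DMSO. SLCO1B1 mRNA by TaqMan qRT-PCR, normalized to ACTB/GAPDH/POLR2A.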

[10] = read-out: sulfotransferase 2A1 (SULT2A1), SULT2A1 (gene 6822); experiment: LTEA_HepaRG_SULT2A1: Life Technologies and Expression Analysis (LTEA) Assay for sulfotransferase 2A1 (SULT2A1) using HepaRG (AID 2283531)
Method in brief: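 Differentiated human HepaRG cells in serum-free induction medium were exposed for 48 h to eight half-log concentrations (top 100 uM, 0.5% DMSO). SULT2A1 mRNA was measured by qRT-PCR, normalized to ACTB, GAPDH and POLR2A, and fitted bidirectionally against DMSO.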

[11] = read-out: Transforming Growth Factor (TGFA), TGFA (gene 7039); experiment: LTEA_HepaRG_TGFA: Life Technologies and Expression Analysis (LTEA) Assay for Transforming Growth Factor (TGFA) using HepaRG (AID 2283532)
Method in brief: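 Gene expression of TGFA was quantified by qRT-PCR after human HepaRG cells were treated for 48 h with test chemicals (eight concentrations, highest 100 uM, 0.5% DMSO). Activity in either direction was fitted relative to DMSO.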

[12] = read-out: Transforming Growth Factor (TGFB1), TGFB1 (gene 7040); experiment: LTEA_HepaRG_TGFB1: Life Technologies and Expression Analysis (LTEA) Assay for Transforming Growth Factor (TGFB1) Transporter using HepaRG (AID 2283533)
Method in brief: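 Differentiated human HepaRG cells in serum-free induction medium were exposed in duplicate for 48 h to eight concentrations (top 100 uM, half-log steps, 0.5% DMSO). TGFB1 mRNA was quantified by qRT-PCR, normalized to ACTB, GAPDH, POLR2A, and fitted bidirectionally against DMSO.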

TIMP1, TIMP1 (gene 7076) = experiment: LTEA_HepaRG_TIMP1: Life Technologies and Expression Analysis (LTEA) Assay for TIMP1 using HepaRG (AID 2283534);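 note: TaqMan qRT-PCR signal normalized to ACTB GAPDH and POLR2A housekeeping genes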
Method in brief: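 Differentiated human HepaRG cells in serum-free induction medium were exposed 48 h to chemicals (8 half-log concentrations, top 100 uM, 0.5% DMSO). TIMP1 mRNA was quantified by TaqMan qRT-PCR, normalized to ACTB/GAPDH/POLR2A; bidirectional fit versus DMSO.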

[13] = read-out: Tumor necrosis factor receptor 1 (TNFRSF1A), TNFRSF1A (gene 7132); experiment: LTEA_HepaRG_TNFRSF1A: Life Technologies and Expression Analysis (LTEA) Assay for Tumor necrosis factor receptor 1 (TNFRSF1A) using HepaRG (AID 2283535)
Method in brief: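 Differentiated human HepaRG cells were exposed in duplicate for 48 h in serum-free induction medium to eight concentrations (top 100 uM, half-log steps, 0.5% DMSO). TNFRSF1A mRNA was quantified by qRT-PCR, normalized to ACTB, GAPDH and POLR2A, then fitted bidirectionally against DMSO.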

[14] = read-out: Thyroid Hormone Responsive (THRSP), THRSP (gene 7069); experiment: LTEA_HepaRG_THRSP: Life Technologies and Expression Analysis (LTEA) Assay for Thyroid Hormone Responsive (THRSP) using HepaRG (AID 2283536)
Method in brief: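 Cell model: human HepaRG, approx. 100,000 cells/well, 0.5% DMSO vehicle. Exposure lasts 48 h; phenobarbital 1 mM serves as induction positive control. Gene expression is measured by qRT-PCR against three endogenous control genes.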

[15] = read-out: Cellular tumor antigen p53 (Homo sapiens) (UniProt P04637); experiment: LTEA_HepaRG_TP53: Life Technologies and Expression Analysis (LTEA) Assay for Tumor Protein P53 (TP53) using HepaRG (AID 2283537)
Method in brief: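 Differentiated HepaRG cells in serum-free induction medium exposed 48 h in duplicate to 8 half-log concentrations, top 100 uM, 0.5% DMSO. TP53 mRNA by TaqMan qRT-PCR (Fluidigm), normalized to ACTB, GAPDH, POLR2A; fitted bidirectionally versus DMSO.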

[16] = read-out: UDP glucuronosyltransferase (UGT1A6), UGT1A6 (gene 54578); experiment: LTEA_HepaRG_UGT1A6: Life Technologies and Expression Analysis (LTEA) Assay for UDP glucuronosyltransferase (UGT1A6) using HepaRG (AID 2283539)
Method in brief: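 Human HepaRG cells were dosed for 48 h in serum-free induction medium with 0.5% DMSO vehicle, eight-point half-log series from 100 uM, in duplicate. UGT1A6 mRNA was measured by qRT-PCR, normalized to ACTB, GAPDH, POLR2A, and fitted bidirectionally against DMSO.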

[17] = read-out: X-box binding protein 1 (XBP1), XBP1 (gene 7494); experiment: LTEA_HepaRG_XBP1: Life Technologies and Expression Analysis (LTEA) Assay for X-box binding protein 1 (XBP1) using HepaRG (AID 2283540)
Method in brief: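 Differentiated human HepaRG cells in serum-free induction medium were exposed in duplicate for 48 h to eight half-log concentrations up to 100 uM in 0.5% DMSO. XBP1 mRNA was quantified by qRT-PCR, normalised to ACTB, GAPDH and POLR2A, with bidirectional fitting against DMSO.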

[18] = read-out: succinate dehydrogenase complex iron sulfur subunit B (SDHB), SDHB (gene 6390); experiment: LTEA_HepaRG_SDHB: Life Technologies and Expression Analysis (LTEA) Assay for succinate dehydrogenase complex iron sulfur subunit B (SDHB) using HepaRG (AID 2283528)
Method in brief: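 HepaRG cells (~100,000/well, plated 48 h) exposed in duplicate for 48 h in serum-free induction medium to 8-point half-log series from 100 uM in 0.5% DMSO; mRNA by qRT-PCR normalised to ACTB, GAPDH, POLR2A; bidirectional fit versus DMSO.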

[19] = read-out: UDP glucuronosyltransferase (UGT1A1), UGT1A1 (gene 54658); experiment: LTEA_HepaRG_UGT1A1: Life Technologies and Expression Analysis (LTEA) Assay for UDP glucuronosyltransferase (UGT1A1) using HepaRG (AID 2283538)
Method in brief: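 mRNA induction or loss of UGT1A1, by TaqMan qRT-PCR, in duplicate HepaRG wells after 48 h exposure to half-log dilutions topping at 100 uM; DMSO (0.5%) served as baseline.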

Measured: AC50

Chain of Nuclear factor erythroid 2-related factor 2 (Homo sapiens) (Q16236 whole entry, looked up): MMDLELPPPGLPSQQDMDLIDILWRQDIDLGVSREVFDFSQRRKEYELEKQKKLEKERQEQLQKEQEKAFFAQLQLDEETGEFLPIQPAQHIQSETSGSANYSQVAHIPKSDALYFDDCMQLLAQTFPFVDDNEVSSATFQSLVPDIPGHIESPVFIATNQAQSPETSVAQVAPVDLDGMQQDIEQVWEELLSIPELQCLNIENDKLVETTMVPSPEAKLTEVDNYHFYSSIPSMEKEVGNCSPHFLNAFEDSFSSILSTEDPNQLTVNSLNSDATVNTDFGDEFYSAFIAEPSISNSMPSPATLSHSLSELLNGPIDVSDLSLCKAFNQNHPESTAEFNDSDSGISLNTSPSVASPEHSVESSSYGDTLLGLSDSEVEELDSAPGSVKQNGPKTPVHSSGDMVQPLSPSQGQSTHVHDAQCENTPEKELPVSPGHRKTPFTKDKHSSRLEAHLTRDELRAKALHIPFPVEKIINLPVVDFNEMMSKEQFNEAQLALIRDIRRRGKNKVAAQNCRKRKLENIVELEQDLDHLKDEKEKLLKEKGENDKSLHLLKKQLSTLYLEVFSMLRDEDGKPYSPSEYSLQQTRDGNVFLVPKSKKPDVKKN
Chain of Nuclear factor NF-kappa-B p105 subunit (Homo sapiens) (P19838 whole entry, looked up): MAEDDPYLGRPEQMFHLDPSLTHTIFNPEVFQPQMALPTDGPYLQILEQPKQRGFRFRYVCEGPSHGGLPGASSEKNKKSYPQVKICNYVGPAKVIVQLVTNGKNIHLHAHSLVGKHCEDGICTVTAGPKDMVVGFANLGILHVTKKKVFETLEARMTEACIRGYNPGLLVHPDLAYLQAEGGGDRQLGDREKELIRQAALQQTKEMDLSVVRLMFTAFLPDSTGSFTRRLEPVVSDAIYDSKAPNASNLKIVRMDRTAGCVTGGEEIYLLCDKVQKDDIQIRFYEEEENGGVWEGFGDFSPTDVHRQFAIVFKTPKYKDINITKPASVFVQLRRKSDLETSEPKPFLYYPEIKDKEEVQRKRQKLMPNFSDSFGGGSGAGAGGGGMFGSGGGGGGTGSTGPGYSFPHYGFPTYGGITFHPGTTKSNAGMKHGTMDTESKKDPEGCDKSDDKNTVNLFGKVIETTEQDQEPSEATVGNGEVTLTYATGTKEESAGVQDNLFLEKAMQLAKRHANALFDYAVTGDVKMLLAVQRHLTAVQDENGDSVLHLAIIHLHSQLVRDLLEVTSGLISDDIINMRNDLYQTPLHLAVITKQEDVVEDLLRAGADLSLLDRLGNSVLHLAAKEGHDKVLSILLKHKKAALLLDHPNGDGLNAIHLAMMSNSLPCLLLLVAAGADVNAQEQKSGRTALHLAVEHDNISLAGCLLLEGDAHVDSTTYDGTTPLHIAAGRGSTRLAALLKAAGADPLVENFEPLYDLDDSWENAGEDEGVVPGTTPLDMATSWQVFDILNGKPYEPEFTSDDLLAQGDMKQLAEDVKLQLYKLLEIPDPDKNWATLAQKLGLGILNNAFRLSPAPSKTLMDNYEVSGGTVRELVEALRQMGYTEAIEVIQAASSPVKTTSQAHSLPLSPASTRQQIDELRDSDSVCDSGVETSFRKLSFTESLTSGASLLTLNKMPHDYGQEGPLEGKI
Chain of Cellular tumor antigen p53 (Homo sapiens) (P04637 whole entry, looked up): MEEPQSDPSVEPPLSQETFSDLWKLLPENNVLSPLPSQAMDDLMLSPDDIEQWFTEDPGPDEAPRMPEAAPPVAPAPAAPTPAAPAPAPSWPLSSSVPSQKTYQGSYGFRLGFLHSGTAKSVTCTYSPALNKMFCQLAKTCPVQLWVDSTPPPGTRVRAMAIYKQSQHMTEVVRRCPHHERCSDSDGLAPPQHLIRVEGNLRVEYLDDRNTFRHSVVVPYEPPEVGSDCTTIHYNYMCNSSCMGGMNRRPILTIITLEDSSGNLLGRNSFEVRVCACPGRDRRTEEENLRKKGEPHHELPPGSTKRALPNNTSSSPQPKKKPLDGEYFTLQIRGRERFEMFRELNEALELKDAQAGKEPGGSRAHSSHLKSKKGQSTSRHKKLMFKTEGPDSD
Chain of Signal transducer and activator of transcription 3 (Homo sapiens) (P40763 whole entry, looked up): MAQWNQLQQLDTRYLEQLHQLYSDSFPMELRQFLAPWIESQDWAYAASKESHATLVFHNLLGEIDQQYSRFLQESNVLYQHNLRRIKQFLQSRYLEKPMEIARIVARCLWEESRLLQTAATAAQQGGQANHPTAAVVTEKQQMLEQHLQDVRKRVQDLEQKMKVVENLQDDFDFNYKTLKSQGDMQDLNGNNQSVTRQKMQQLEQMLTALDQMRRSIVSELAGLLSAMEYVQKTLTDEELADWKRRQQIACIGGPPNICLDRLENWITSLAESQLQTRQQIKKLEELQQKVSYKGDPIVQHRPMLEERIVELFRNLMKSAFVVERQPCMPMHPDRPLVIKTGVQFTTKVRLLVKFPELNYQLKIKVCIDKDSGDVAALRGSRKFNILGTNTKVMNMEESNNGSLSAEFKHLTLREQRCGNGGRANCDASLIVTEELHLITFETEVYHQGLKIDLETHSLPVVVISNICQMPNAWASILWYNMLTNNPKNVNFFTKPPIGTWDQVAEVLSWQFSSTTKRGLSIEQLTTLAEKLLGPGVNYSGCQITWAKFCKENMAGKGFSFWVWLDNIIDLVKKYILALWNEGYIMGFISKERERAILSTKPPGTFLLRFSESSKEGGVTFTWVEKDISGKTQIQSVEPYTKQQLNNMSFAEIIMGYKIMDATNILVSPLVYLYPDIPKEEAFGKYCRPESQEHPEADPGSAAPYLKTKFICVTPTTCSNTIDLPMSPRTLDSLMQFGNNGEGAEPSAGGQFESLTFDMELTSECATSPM

CCCCC(CC)COP(=O)(OCC(CC)CCCC)OCC(CC)CCCC (stereo unspecified)
not listed: [18] | [19]
inactive: all other assays above

CN(C)CCCN(C)CCCN(C)C
not listed: [10]
inactive: all other assays above

CN(C)C(=O)NC1(c2ccccc2)CCN(CCC[C@]2(c3ccc(Cl)c(Cl)c3)CCCN(C(=O)c3ccccc3)C2)CC1
inactive: [3] | [18] | [8] | [11] | TIMP1, TIMP1 (gene 7076) | [13] | [14] | [15]
active: [1] 21.3 µM | [2] 21.2 µM | [4] 23.8 µM | [5] 19.2 µM | [6] 21.7 µM | [9] 19.5 µM | [10] 19.4 µM | [12] 9.26 µM | [16] 22 µM

CCC(C)N(C)C(=O)c1cc2ccccc2c(-c2ccccc2Cl)n1 (stereo unspecified)
active: [4] 6.3 µM | [5] 40.9 µM | [7] 16.8 µM | [18] 11.1 µM | [10] 8.44 µM
not listed: [19]
inactive: all other assays above

CCCCCCCCCCCCCCCCO
active: [5] 66.3 µM | [10] 50 µM
not listed: [15] | [17]
inactive: all other assays above

O=C(O)c1cccnc1
not listed: [15]
inactive: all other assays above

O=C(O)CN(CC(=O)O)CC(=O)O
not listed: [10] | [17]
inactive: all other assays above

c1ccc2occc2c1
not listed: [10] | [17] | [19]
inactive: all other assays above

CCCCCCC(CCCCCCCCCCC(=O)OCC(COC(C)=O)OC(C)=O)OC(C)=O (stereo unspecified)
not listed: [10] | [17]
inactive: all other assays above

Cc1cc(Cc2ccc(N)c(C)c2)ccc1N
active: [19] 28.1 µM
not listed: [17]
inactive: all other assays above

O=NO
not listed: [15] | [19]
inactive: all other assays above

Oc1ccc(O)cc1
not listed: [10] | [17] | [19]
inactive: all other assays above

Nc1nc(Cl)nc2c1ncn2[C@H]1C[C@H](O)[C@@H](CO)O1
inactive: [1] | [6] | [7] | [18] | [8] | TIMP1, TIMP1 (gene 7076) | [15]
active: [2] 1.92 µM | [3] 3.12 µM | [4] 0.811 µM | [5] 0.452 µM | [9] 0.999 µM | [11] 0.2 µM | [12] 0.365 µM | [13] 0.732 µM | [14] 0.888 µM | [19] 1.66 µM | [16] 2.42 µM | [17] 1.56 µM
